# Results from PubChem BioAssay AID651718 (The Scripps Research Institute Molecular Screening Center, 2012).
# Out of some 360,000 compounds screened, about 2,700 (0.75%) were called active. The sample holds actives, similar compounds and a random draw of the others, so the mix is not that of the screen. No stated cut-off is given here; in the data, active means inhibition above about 4.5%; inactive means the rest.
# Tested on: Methionine sulfoxide reductase A (Bos taurus)
# Assay: bovine MsrA enzyme inhibitors, primary screen, biochemical, absorbance, HTS (AID 651718);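 further: 0% = vehicle wells with enzyme and 100% = reference inhibitor wells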
# Details: purified bovine MsrA, absorbance read-out; at 15.5 µM; stronger effect = higher value
row,Compound,inhibition
1,CN[C@H]1C[C@H]2c3[nH]c4c(-c5ccccc5)cccc4c3CCN2C(=O)[C@H]1[C@H](C)O,0.9% (inactive)
2,COCC1CCN(C(=O)C2CCC(=O)N(CC3CCCCC3)C2)CC1 (stereo not given),-0.21% (inactive)
3,Cn1c(=NC(=O)c2cnccn2)sc2ccccc21,6.75% (active)
4,COc1ccc(CN2CCC(C)(Oc3cccc(F)c3)C2)c2ccccc12 (stereo not given),0.31% (inactive)
5,COc1ccc(/C=C/C(=O)Nc2cccnc2)cc1OC,5.32% (active)
6,Cc1ccc(C)c2[nH]c(=O)c(CN(Cc3cccnc3)C(=S)NCc3ccco3)cc12,0.59% (inactive)
7,COc1cc(Cl)c(S(=O)(=O)n2cnc(C)c2)cc1Cl,0.89% (inactive)
8,CC(C)CNc1cccc2c1S(=O)(=O)N[C@H](CC(C)C)CO2,2.13% (inactive)
9,O=C(O)c1ccc(F)c(S(=O)(=O)Nc2ccccc2)c1,-0.45% (inactive)
10,CC(=NNC(=O)c1ccc2nc[nH]c2c1)c1ccc(Br)cc1,-0.04% (inactive)
11,CC(C)CC(CC(C)C)=NNC(=O)c1ccc(CSc2nncn2C)cc1,-0.77% (inactive)
12,CC(C)Cc1oc(C(=O)O)cc1CN,-1.34% (inactive)
13,COC(=O)C1=C(C)NC(=S)NC1c1ccc(OC)cc1 (stereo not given),0.87% (inactive)
14,COc1ccc(C2C(C(C)=O)=C(O)C(=O)N2CCc2c[nH]c3ccccc23)cc1 (stereo not given),2.78% (inactive)
15,COc1cc(/C=N/NC(=S)Nc2cccnc2)cc(OC)c1O,4.5% (inactive)
16,Oc1oc(-c2ccccc2Br)nc1/C=N/c1ccccn1,2.4% (inactive)
17,CC(=O)c1ccc(S(=O)(=O)NCC2CCN(C(=O)C(=O)c3cccs3)CC2)cc1,0.56% (inactive)
18,CCOc1cc(/C=N/NC(=O)c2ccc(CSc3nncn3C)cc2)ccc1OCC(=O)N1CCOCC1,4.92% (active)
19,COc1cc(Nc2nc3ccc(Cl)cc3n3cnnc23)cc(OC)c1OC,-1.86% (inactive)
20,NC(=O)C1(Nc2ccc([N+](=O)[O-])cc2)CCCC1,1.4% (inactive)
